Records with an inconclusive call do not appear. A number with no mark means an inactive call. Activity calls are given as the source filed them. Unless noted, the call rests on the fitted dose curve; in most records, active means well fitted cell-killing curve with a large enough effect in the repeat runs; inconclusive means weak or mixed curves, or effect the other way; inactive means no such curve, though single readings can be large or run the other way.
assay: qHTS assay to identify small molecule antagonists of the vitamin D receptor (VDR) signaling pathway - cell viability counter screen (AID 743225); details: VDR-bla HEK293T viability, CellTiter-Glo luminescence, 16 h; series mostly up to 61 µM; viability change, negative = cytotoxic: at the top concentration; further: nearly all actives have a fitted effect of over 50% in size; further: potency means the concentration at half of the fitted maximal effect
Outline: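 Cytotoxicity counter screen read by CellTiter-Glo luminescence (30 min, room temperature) in the same wells as the VDR-bla antagonist readout. HEK 293T VDR-UAS-bla cells had 16 h at 37C with compound and 3 nM (final) 1-alpha,25-dihydroxyvitamin D3, then 2 h with FRET substrate.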
On the % scale 0 is the no-effect control and ±100 the full control effect.

Row | SMILES | viability change, negative = cytotoxic | Potency
1 | C1COCO1 | 3.55% | 
2 | O=S1OCCO1 | 17.3% [at 78.8 µM] | 
3 | CCOC(=N)CC(=O)OCC | -17.3% | 
4 | CN1CCN(CCCN2c3ccccc3Sc3ccc(S(=O)(=O)N(C)C)cc32)CC1 |  | 23.9 µM (active)
5 | CN(C(=O)C(Cl)Cl)c1ccc(OC(=O)c2ccco2)cc1 | 2.35% | 
6 | CC1CN(c2cc3c(cc2F)c(=O)c(C(=O)O)cn3-c2ccc(F)cc2F)CCN1 (centres undefined) | 9.78% [at 6.95 µM] | 
7 | CCC(C(=O)OCCOCCN(CC)CC)c1ccccc1 (centres undefined) | -5.14% | 
8 | CCCCCCCCCCCC(=O)[O][Sn]([CH2]CCC)([CH2]CCC)[O]C(=O)CCCCCCCCCCC | -6.93% | 
9 | COC(=O)[C@@H]1CC2=CC(=O)CC[C@]2(C)[C@@]23O[C@@H]2C[C@@]2(C)[C@@H](CC[C@@]24CCC(=O)O4)[C@H]13 | -0.17% | 
10 | CC1CC(O)CC(C)(C)C1 (centres undefined) | -12.4% | 
11 | CO/N=C1\CN(c2nc3c(cc2F)c(=O)c(C(=O)O)cn3C2CC2)CC1CN (centres undefined) | -6.64% | 
12 | C=CC(=O)NCOCC(C)C | 10.4% | 
13 | O=C(O)c1c(O)c(-c2ccccc2)nc2ccccc12 | -16.7% | 
14 | CC(CCO)CCc1ccccc1 (centres undefined) | 1.28% | 
15 | COc1ccc(CCC(=O)c2c(O)cc(O[C@@H]3O[C@H](CO)[C@@H](O)[C@H](O)[C@H]3O[C@@H]3O[C@@H](C)[C@H](O)[C@@H](O)[C@H]3O)cc2O)cc1O | 2.17% | 
16 | COc1ccc(C(=O)c2cccc(O)c2)c(OC)c1 | 2.65% | 
17 | Cc1cc(O)c2c(O)c3c(O)cccc3cc2c1 | 0.705% | 
18 | CCC(C)(C)C1CCC(O)CC1 (centres undefined) | 3.32% | 
19 | Cc1ccccc1N1C(=O)c2cc(S(N)(=O)=O)c(Cl)cc2NC1C (centres undefined) | 0.768% | 
20 | C/C=C(\C)C(=O)OCCC(C)CCC=C(C)C (centres undefined) | 0.496% | 
21 | O=C(O)c1cccc(O)c1 | 1.48% [at 78.8 µM] | 
22 | CCCCCC=CCC=CCCCCCCCC(=O)OCC | -15.6% | 
23 | C[N+](C)(C)CCOC(N)=O | 11.2% | 
24 | CCCCC(=O)O[C@]1(C(=O)CO)CC[C@H]2[C@@H]3CCC4=CC(=O)CC[C@]4(C)[C@H]3[C@@H](O)C[C@@]21C | -11.8% | 

assay: qHTS assay to identify small molecule agonists of the NFkB signaling pathway (AID 1159509; active means well fitted curve in the direction sought with a large enough effect in the signal ratio in the repeat runs, not every such curve was filed as active; the % refers to the signal ratio); details: NFkB-bla ME-180 cells, beta-lactamase FRET ratio, 5 h; series mostly up to 61 µM; activation: at the top concentration
Outline: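 Readout: FRET fluorescence, 405 nm excitation, 460/530 nm emission; beta-lactamase expression disrupts FRET. Cells: ME-180 stably carrying NF-kB-driven bla reporter. Compound exposure 5 hr, 37 C, 5% CO2.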

Row | SMILES | activation
25 | C1COCO1 | 0.0603%
26 | O=S1OCCO1 | -0.876% [at 78.8 µM]
27 | CNCCCC1c2ccccc2C=Cc2ccccc21 | 1.99%
28 | NC(=O)Cn1c(=O)cc(CCN2CCN(c3nccc4sccc34)CC2)c2ccc(F)cc21 | 0.0591%
29 | O=C(N/N=C/c1ccc([N+](=O)[O-])o1)c1ccc(O)cc1 | 1.29%
30 | CC(=O)Nc1ccccc1C | -0.21% [at 78.8 µM]
31 | O=C(CCCN1CCC(O)(c2ccc(Br)cc2)CC1)c1ccc(F)cc1 | -0.393%
32 | CCOC(=N)CC(=O)OCC | -0.289%
33 | Cc1cc(C(=C2C=CC(=Nc3ccc(S(=O)(=O)O)cc3S(=O)(=O)O)C=C2)c2ccc(Nc3ccc(S(=O)(=O)O)cc3)cc2)ccc1N | 2.75%
34 | CCCCC(CC)C(=O)OCCOCCOCCOCCOC(=O)C(CC)CCCC (centres undefined) | -0.149%
35 | CN1CCN(CCCN2c3ccccc3Sc3ccc(S(=O)(=O)N(C)C)cc32)CC1 | 1.97%
36 | CCCCN(CCCC)CCCOC(=O)c1ccc(N)cc1 | -0.0868%
37 | O=C(CCCCCCCCC#CI)Oc1ccccc1 | 0.185%
38 | CSc1ccc(Oc2ccc(S(N)(=O)=O)cc2CN(C)C)cc1C | -0.113%
39 | CN(C(=O)C(Cl)Cl)c1ccc(OC(=O)c2ccco2)cc1 | -0.193%
40 | CC1CN(c2cc3c(cc2F)c(=O)c(C(=O)O)cn3-c2ccc(F)cc2F)CCN1 (centres undefined) | 0.411% [at 6.95 µM]
41 | CCC(C(=O)OCCOCCN(CC)CC)c1ccccc1 (centres undefined) | 0.244%
42 | C[C@@H]1C[C@H]2[C@@H]3CCC4=CC(=O)C=C[C@]4(C)[C@@]3(F)[C@@H](O)C[C@]2(C)[C@@]1(O)C(=O)CO | -0.917% [at 78.8 µM]
43 | CCCCCCCCCCCC(=O)[O][Sn]([CH2]CCC)([CH2]CCC)[O]C(=O)CCCCCCCCCCC | 0.192%
44 | COC(=O)[C@@H]1CC2=CC(=O)CC[C@]2(C)[C@@]23O[C@@H]2C[C@@]2(C)[C@@H](CC[C@@]24CCC(=O)O4)[C@H]13 | 0.331%

Row | SMILES | activation
45 | CC1CC(O)CC(C)(C)C1 (centres undefined) | 0.306%
46 | CCOC(=O)/C=C/C(=O)O | -0.221%
47 | CO/N=C1\CN(c2nc3c(cc2F)c(=O)c(C(=O)O)cn3C2CC2)CC1CN (centres undefined) | 1.37%
48 | C=CC(=O)NCOCC(C)C | -0.0661%
49 | O=C(O)c1c(O)c(-c2ccccc2)nc2ccccc12 | 3.14%
50 | CC(CCO)CCc1ccccc1 (centres undefined) | -1.22%
51 | COc1ccc(CCC(=O)c2c(O)cc(O[C@@H]3O[C@H](CO)[C@@H](O)[C@H](O)[C@H]3O[C@@H]3O[C@@H](C)[C@H](O)[C@@H](O)[C@H]3O)cc2O)cc1O | 0.0853%
52 | COc1ccc(C(=O)c2cccc(O)c2)c(OC)c1 | 0.0262%
53 | N#C/C(=C1/SC[C@@H](c2ccc(Cl)cc2Cl)S1)n1ccnc1 | -1.11%
54 | Cc1cc(O)c2c(O)c3c(O)cccc3cc2c1 | -0.783%
55 | CCC(C)(C)C1CCC(O)CC1 (centres undefined) | 2.51%
56 | Cc1ccccc1N1C(=O)c2cc(S(N)(=O)=O)c(Cl)cc2NC1C (centres undefined) | -0.149%
57 | C/C=C(\C)C(=O)OCCC(C)CCC=C(C)C (centres undefined) | 0.284%
58 | O=C(O)c1cccc(O)c1 | -0.0968% [at 78.8 µM]
59 | COc1cc2c(N3CCN(C(=O)Nc4ccc(OC(C)C)cc4)CC3)ncnc2cc1OCCCN1CCCCC1 | 1.71%
60 | CCOC(=O)c1ccccc1C | -0.586%
61 | CCCCCC=CCC=CCCCCCCCC(=O)OCC | -0.821%
62 | C[N+](C)(C)CCOC(N)=O | 1.42%
63 | CCCCC(=O)O[C@]1(C(=O)CO)CC[C@H]2[C@@H]3CCC4=CC(=O)CC[C@]4(C)[C@H]3[C@@H](O)C[C@@]21C | -1.3%
64 | C=CCNc1nc(NCC=C)nc(N2CCN(C(c3ccc(F)cc3)c3ccc(F)cc3)CC2)n1 | 1.38%
